# Hit rate of the full screen: of about 95,000 compounds, about 460 (0.48%) were called active.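 How the source made its calls: active means inhibition above the batch mean plus 3 SD, with images confirmed as a hit by eye (cut at about 37% in these data); inconclusive means inhibition above that limit but hit not confirmed in images; inactive means inhibition not above that limit.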 The sample as a whole holds a higher share of actives than the screen did.
# Assay: inhibitors of TNFa-induced VCAM1 expression, primary screen, imaging, HUVEC, TNFa stimulus, immunofluorescence (AID 802);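 further: 0% = TNF-stimulated DMSO wells and 100% = unstimulated control wells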
# Details: HUVEC TNFa-induced VCAM-1 immunofluorescence, high-content imaging; at 2 µM; hits give high values
row,Compound,inhibition
1,COc1cc(NS(=O)(=O)c2ccc(N/C=C(\C=O)c3nc4cc(Cl)ccc4o3)cc2)nc(OC)n1,-2.6% (inactive)
2,COC(=O)C1=C(Nc2ccc(OC)cc2)C=C(C)C(C(=O)OC)C1c1ccc(C)cc1 (stereo not drawn),-3.9% (inactive)
3,O=C(Nc1ccccc1)c1ccc2nsnc2c1,-11.1% (inactive)
4,Cc1ccc(F)cc1NC(=O)c1ccc2c(c1)OCO2,96.8% (active)
5,COc1ccc(C(F)(F)F)cc1N/C=C\c1nnnn1-c1ccc(C)cc1,16.2% (inactive)
6,COc1ccc(N2CCN(Cc3cc(=O)oc4ccc5ccccc5c34)CC2)cc1,9.8% (inactive)
7,O=C(Nc1ccccc1)c1ccc2c(c1)OCO2,-10.7% (inactive)
8,CCOc1ccc(NC(=O)Nc2cc(C)ccc2OC)cc1,11.7% (inactive)
9,CCC(=O)Nc1ccc2nc(C)n(Cc3ccccc3Cl)c(=O)c2c1,-5.1% (inactive)
10,COc1ccc(CCNC(=O)CSc2nnc(-c3cccc(F)c3)o2)cc1OC,11.2% (inactive)
11,O=C(CS(=O)(=O)c1cn(Cc2cccc(F)c2)c2ccccc12)N1CCCCC1,50.1% (active)
12,O=C(Cn1cnc2ccccc2c1=O)NCC1COc2ccccc2O1 (stereo not drawn),0.5% (inactive)
13,Cc1nc([N+](=O)[O-])nn1C12CC3CC(CC(Br)(C3)C1)C2,11.3% (inactive)
14,S=C(NCc1cccs1)Nc1ccc(Cl)cc1,-27.9% (inactive)
15,COC(=O)C1=C(C(=O)c2ccc(C)cc2)C(c2ccccc2)n2nnnc2N1 (stereo not drawn),5.8% (inactive)
16,COc1ccccc1/C=C/C1=NC(=C\N(C)C)/C(=O)O1,5.1% (inactive)
17,Cc1cc(C)c2cc(CN(Cc3nnnn3Cc3ccc(F)cc3)C3CCCC3)c(=O)[nH]c2c1,1.5% (inactive)
18,O=S(=O)(NCc1cccnc1)c1ccc(Cl)nc1,0.2% (inactive)
19,CCn1c(SCC(=O)Nc2ccc(S(=O)(=O)Nc3onc(C)c3C)cc2)nnc1-c1ccccc1,6.4% (inactive)
20,COC(=O)C(NC(=O)c1ccc(OC)cc1)(Nc1ncc(S(=O)(=O)c2ccc([N+](=O)[O-])cc2)s1)C(F)(F)F (stereo not drawn),-3.1% (inactive)
21,O=C(Nc1ncc2c(n1)-c1ccccc1OC2)c1ccc(Cl)cc1,6.1% (inactive)
22,Cc1cccc(-n2cnc(C(=O)Nc3cccnc3)c2)n1,-5.1% (inactive)
23,Cc1nnc(NC(=O)CSc2nc(C3CCCCC3)nc3ccccc23)s1,-0.5% (inactive)
24,Cc1cccc(N=C2NC(=O)CS2)c1C,97.1% (active)
25,O=C(NC1(C(F)(F)F)NC(=O)N(Cc2cccnc2)C1=O)c1ccccc1Cl (stereo not drawn),8.4% (inactive)

row,Compound,inhibition
1,Cc1ccc(C)c(N2C(=O)CS/C2=N\NC(=O)c2ccccc2Cl)c1,10.4% (inactive)
2,O=C(Nc1ccccc1)c1ccccc1NC(=O)C(F)(F)F,-10.4% (inactive)
3,COc1cccc(-c2nnc(SCCOc3ccc4c(C)cc(=O)oc4c3)o2)c1,0.7% (inactive)
4,COc1ccc(-c2c(C(C)=O)c(C)nc3sc4c(=O)n(-c5ccc(C)cc5)nnc4c23)cc1,12% (inactive)
5,CCC1(CC)NC(=O)N(CC(=O)OCC(=O)Nc2ccc(C(F)(F)F)cc2)C1=O,9.5% (inactive)
6,Cc1cc(NC(=O)CSc2nc(C(C)C)nc3sc4c(c23)CCC(C)C4)no1 (stereo not drawn),18.6% (inactive)
7,Cc1ccc(NC(=S)NC2CCCC2)cc1,-15% (inactive)
8,CCOc1ccccc1NC(=O)c1cccnc1,-0.4% (inactive)
9,O=C(CN1CCSCC1)N/N=C/c1ccc(F)cc1,-11.6% (inactive)
10,c1ccc(-n2nnnc2NC2CCCCCC2)cc1,-15.1% (inactive)
11,CCOC(=O)N1CCN(C(=O)CSc2ccc(Cl)cc2)CC1,-18.1% (inactive)
12,O=C(Nc1ncc2c(n1)CC(c1ccco1)CC2=O)c1ccc(Cl)cc1 (stereo not drawn),91.4% (active)
13,CC1=NN(Cc2ccccc2)C(=O)/C1=C/c1ccc(N(C)C)cc1,3.7% (inactive)
14,CCOc1cccc(C(=O)Nc2nnc(-c3cccs3)s2)c1,-0.3% (inactive)
15,O=C(c1ccc(Cl)cc1)c1cnc(Nc2ccccc2)s1,4.4% (inactive)
16,CCOc1ccc(C(=O)NC2CCN(C(=O)Nc3ccccc3OC)CC2)cc1,-14.1% (inactive)
17,CC(C)C(=O)N1CCN(c2nc(-c3ccccc3)c3c(c2C#N)CC(C)(C)OC3)CC1,36.7% (active)
18,CC(=O)Nc1ccccc1OC(=O)N1CCOCC1,-16.3% (inactive)
19,COC(=O)C1C(=O)c2c([nH]c(C(=O)OCCSC)c2C)CC1C (stereo not drawn),1.9% (inactive)
20,O=S(=O)(/N=C(/Nc1ccccn1)c1ccccc1)c1ccc(Cl)cc1,0.3% (inactive)
21,Cc1ccc(-c2nn(C(C)(C)C)c3ncnc(N)c23)cc1,40.8% (active)
22,COc1ccc(C2C(C(C)=O)=C(O)C(=O)N2c2nccs2)cc1 (stereo not drawn),12.3% (inactive)
23,Cc1ccc(/C=N/NC(=O)c2sccc2OCc2ccc(F)cc2)cc1,4% (inactive)
24,Nc1cc(=O)nc(SCc2ccccc2)n1Cc1ccco1,95% (active)
25,Cc1ccccc1CS(=O)(=O)CC1(O)CCN(C(=O)c2cccc(C(F)(F)F)c2)CC1,-2% (inactive)

row,Compound,inhibition
1,C=CCOC(=O)C1=C(C)NC(C)=C(C(=O)OCC=C)C1c1cccs1,3.8% (inactive)
2,O=C(O)CSc1nccn1-c1cccc(Cl)c1,-15% (inactive)
3,CC(C)c1ccc(/C=C/C(=O)NNC(=O)c2cccnc2)cc1,-5.5% (inactive)
4,CC(C)=CC(=O)Nc1nnc(-c2ccc(F)cc2)s1,6.5% (inactive)
5,O=C(/C=C/Nc1ccccc1)c1cnc(-c2ccccc2)s1,-1.5% (inactive)
6,CSCc1cc(N2CCOCC2)nc(SCc2ccc(Cl)cc2Cl)n1,5.1% (inactive)
7,Cc1cccc(S(=O)(=O)CC(=O)Nc2nc(-c3ccccc3)cs2)c1,-5.3% (inactive)
8,COc1ccc(Nc2ncc(C(=O)N3CCN(c4ccccc4OC)CC3)c3ccccc23)cc1,26.1% (inactive)
9,O=C(OC1CCCCC1=O)c1cccc(S(=O)(=O)NCc2ccccc2)c1 (stereo not drawn),-3.3% (inactive)
10,CCOC(=O)N1CCN(C(=O)COc2ccc(Cl)cc2C)CC1,92.1% (active)
11,Cc1ccc(-n2ncc3c(Nc4cccc(C(=O)O)c4)ncnc32)cc1,-17% (inactive)
12,CC(=O)c1cccc(S(=O)(=O)N2CCC(n3nnc4cc(F)ccc43)CC2)c1,54.7% (active)
13,COc1cccc(CNc2nc3nc4c(c(=O)n3[nH]2)CCC4)c1,15.2% (inactive)
14,Cc1ccc(C(=O)c2c(NC(=O)c3ccncc3)sc3c2CCCC3)cc1,3% (inactive)
15,CCCCNC(=O)CSc1nc2n[nH]c(C)c2c(=N)n1-c1cccc(Cl)c1C,10.7% (inactive)
16,CC(CNC(=O)c1ccc(Br)o1)NC(=O)c1ccc(Br)o1 (stereo not drawn),-12.4% (inactive)
17,O=C(Nc1cc2c3c(c1)C1CCCC1CN3CC1CCCC21)c1ccc([N+](=O)[O-])cc1 (stereo not drawn),3% (inactive)
18,Cc1cc(NC(=O)CS(=O)(=O)c2cn(C)c3ccccc23)no1,28.9% (inactive)
19,O=C(/C=C/c1ccco1)Nc1ccc(Oc2ccccc2)cc1,6.5% (inactive)
20,C/C(=C\C(=O)c1ccccc1)Nc1cccc(O)c1,-2.3% (inactive)
21,COc1ccc(C(=O)Nc2nc(-c3ccc(S(=O)(=O)N4CCOCC4)cc3)cs2)cc1,-4.5% (inactive)
22,CC(C)(C)c1cc2cccnc2n1Cc1ccccc1,9.9% (inactive)
23,CCn1c2ccccc2c2cc(NC(=O)C/C(C)=N/NC(=O)c3ccccc3N)ccc21,1.3% (inactive)
24,Cc1ccccc1N1CCN(CCCOc2ccc3c(C)cc(=O)oc3c2)CC1,-7.7% (inactive)
25,O=S(=O)(c1cccc(S(=O)(=O)N2CCC(n3nnc4ccccc43)CC2)c1)N1CCCCC1,-12.3% (inactive)

row,Compound,inhibition
1,Cc1ccc(F)cc1NC(=O)c1cccc(N(C)C)c1,-5.6% (inactive)
2,CCOC(=O)C(=O)Nc1nc(-c2ccccc2)c(CC)s1,4.9% (inactive)
3,Cc1cccc2c(=O)n3c(nc12)CCCCC3,13.3% (inactive)
4,CC(=O)c1ccc(Oc2cc(C)nc(-n3nc(C)cc3C)n2)cc1,75.8% (active)
5,Cc1cc(=O)oc2cc(OCC3CC(c4ccccc4Cl)=NO3)ccc12 (stereo not drawn),59.7% (active)
6,Cc1ccc(SCC(=O)c2cc(C)c(OC(=S)N(C)C)c(C)c2)cc1,8.8% (inactive)
7,CCN(CC)c1ccc(/C=N/Nc2nc(C)cc(=O)[nH]2)cc1,11.9% (inactive)
8,CC(C)(C)Cc1nnc(NC(=O)c2cc(-c3ccccc3)nc3ccccc23)s1,-0.7% (inactive)
9,CCOC(=O)c1c(N=CN(C)C)c(C#N)c2n1CCCC2,8.7% (inactive)
10,S=C(NCCC1=CCCCC1)Nc1ccccc1,2.2% (inactive)
11,CC1(C)Cc2c(C#N)c(SCc3nc4ccccc4[nH]3)nc(N3CCOCC3)c2CO1,7.1% (inactive)
12,COc1cc(/C=N/NC(=O)Nc2ccccc2)ccc1OCCOc1ccccc1C,51.1% (active)
13,CCCNC(=O)NCc1ccc(N2CCCC2=O)cc1,3.5% (inactive)
14,CCOC(=O)N1CCN(C(c2cccnc2)c2ccc3cccnc3c2O)CC1 (stereo not drawn),9.9% (inactive)
15,Cc1cc(Oc2ccccc2)nc(N2CCOCC2)n1,0.8% (inactive)
16,O=c1[nH]c(CSc2ncc(-c3ccc(F)cc3)n2Cc2ccco2)nc2ccccc12,-0.9% (inactive)
17,COc1ccc(/C=N/Nc2nc3ccccc3o2)cc1OC,-32.9% (inactive)
18,O=C(c1ccc2c(c1)OCCO2)C1CCN(S(=O)(=O)c2cccc(F)c2)CC1,-12.7% (inactive)
19,C=CCNC(=S)NNc1ncnc2sc3c(c12)CC(C)(C)OC3,27.9% (inactive)
20,Oc1ccccc1/C=N/n1c(-c2cccs2)n[nH]c1=S,-7.1% (inactive)
21,Cc1cccc(C)c1NC1=NC(=S)N(c2ccc(N(C)C)cc2)C1(C)C,-2.5% (inactive)
22,O=C(/C=C/c1ccco1)Nc1cccc(-c2nc3ccccc3[nH]2)c1,9.8% (inactive)
23,CCOc1ccc(NC(=O)CCS(=O)(=O)c2ccc3c(c2)CCCN3C(=O)CC)cc1,0.8% (inactive)
